Assay results: the supplement of paper PMC7411054

Key:
Conditions in all cases: treatment time: 24 h
WPMY1-ACTB-RAB5A [1] = experiment: lowest phenotypically active concentration; higher = less potent
Summary of the method: (§1)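 Fifteen gene-edited A549, HepG2 and WPMY1 reporter lines (BFP segmentation plus GFP and RFP/FusionRed markers) were treated at 0.3, 1, 3 or 9 µM for 24 h, four wells each, then imaged live. Live-cell features per well were normalised to DMSO control wells. Deviation required ≥3 of 4 wells beyond the 95th percentile of DMSO Euclidean distances, and reproducibility required median replicate Pearson correlation above the 95th percentile of non-replicates. Phenotypic activity needed both criteria.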

WPMY1-GM130-SQSTM1 [2] = experiment: as above
Summary of the method: as §1

A549-ACTB-RAB5A = experiment: phenotypically active (imaging signature differs from DMSO and reproducible) at any of 0.3-9 uM (binary (1 = active, 0 = inactive)); higher = active
Summary of the method: as §1

A549-CANX-COX4 = experiment: as above
Summary of the method: as §1

A549-GM130-SQSTM1 [3] = experiment: as above
Summary of the method: as §1

A549-TP53BP1-CLTA = experiment: as above
Summary of the method: as §1

A549-TUBA1B-RELA = experiment: as above
Summary of the method: as §1

HepG2-ACTB-RAB5A = experiment: as above
Summary of the method: as §1

HepG2-CANX-COX4 = experiment: as above
Summary of the method: as §1

HepG2-GM130-SQSTM1 = experiment: as above
Summary of the method: as §1

HepG2-TP53BP1-CLTA = experiment: as above
Summary of the method: as §1

HepG2-TUBA1B-RELA = experiment: as above
Summary of the method: as §1

WPMY1-ACTB-RAB5A [4] = experiment: as above
Summary of the method: as §1

WPMY1-CANX-COX4 = experiment: as above
Summary of the method: as §1

WPMY1-GM130-SQSTM1 [5] = experiment: as above
Summary of the method: as §1

WPMY1-TP53BP1-CLTA = experiment: as above
Summary of the method: as §1

WPMY1-TUBA1B-RELA = experiment: as above
Summary of the method: as §1

A549-GM130-SQSTM1 [6] = experiment: lowest phenotypically active concentration; higher = less potent
Summary of the method: as §1

Row | Structure (SMILES) | lowest phenotypically active concentration (WPMY1-ACTB-RAB5A [1]) | lowest phenotypically active concentration (WPMY1-GM130-SQSTM1 [2]) | phenotypically active (A549-ACTB-RAB5A) | phenotypically active (A549-CANX-COX4) | phenotypically active (A549-GM130-SQSTM1 [3]) | phenotypically active (A549-TP53BP1-CLTA) | phenotypically active (A549-TUBA1B-RELA) | phenotypically active (HepG2-ACTB-RAB5A) | phenotypically active (HepG2-CANX-COX4) | phenotypically active (HepG2-GM130-SQSTM1) | phenotypically active (HepG2-TP53BP1-CLTA) | phenotypically active (HepG2-TUBA1B-RELA) | phenotypically active (WPMY1-ACTB-RAB5A [4]) | phenotypically active (WPMY1-CANX-COX4) | phenotypically active (WPMY1-GM130-SQSTM1 [5]) | phenotypically active (WPMY1-TP53BP1-CLTA) | phenotypically active (WPMY1-TUBA1B-RELA) | lowest phenotypically active concentration (A549-GM130-SQSTM1 [6])
1 | C[C@H](NC(=O)c1sccc1OCc1ccc(Cl)cc1)c1ccccc1 | ≤ 0.3 µM | 3 µM | 0 (inactive) | 0 (inactive) | 0 (inactive) | 1 (active) | 0 (inactive) | 0 (inactive) | 0 (inactive) | 0 (inactive) | 0 (inactive) | 0 (inactive) | 1 (active) | 0 (inactive) | 1 (active) | 1 (active) | 0 (inactive) | –
2 | O=c1cc(N2CCOCC2)oc2c1ccc1ccccc12 | – | – | 0 (inactive) | 0 (inactive) | 1 (active) | 0 (inactive) | 0 (inactive) | 0 (inactive) | 0 (inactive) | 0 (inactive) | 0 (inactive) | 0 (inactive) | 0 (inactive) | 0 (inactive) | 0 (inactive) | 0 (inactive) | 1 (active) | 3 µM
3 | COCCCOc1ccnc(CS(=O)c2nc3ccccc3[nH]2)c1C (stereo not drawn) [rabeprazole] | – | – | 0 (inactive) | 0 (inactive) | 0 (inactive) | 0 (inactive) | 0 (inactive) | 1 (active) | 0 (inactive) | 0 (inactive) | 0 (inactive) | 1 (active) | 0 (inactive) | 0 (inactive) | 0 (inactive) | 0 (inactive) | 0 (inactive) | –
